The values below come from ChEMBL document CHEMBL1961873, “Compounds: GSK PKIS; Assays: Nanosyn kinase panel” (2012).

By inhibition is commonly meant the relative decrease from the control value, in per cent.

Assay [1] deals with Epidermal growth factor receptor (Homo sapiens), P00533 [T790M]. The following applies: at 1 µM.
The subject of assay [2] is Epidermal growth factor receptor (Homo sapiens), P00533 [L858R,T790M]. The following applies: at 0.1 µM.
Assay [3] shares this test system. The following applies: at 1 µM.
Assay [4] addresses Ephrin type-A receptor 2 (Homo sapiens) (UniProt P29317). The following applies: at 0.1 µM.
Assay [5] has the same target. The following applies: at 1 µM.
Assay [6] has as its target T1, Ephrin type-A receptor 3 (Homo sapiens) (UniProt P29320).
T1 sequence (whole entry): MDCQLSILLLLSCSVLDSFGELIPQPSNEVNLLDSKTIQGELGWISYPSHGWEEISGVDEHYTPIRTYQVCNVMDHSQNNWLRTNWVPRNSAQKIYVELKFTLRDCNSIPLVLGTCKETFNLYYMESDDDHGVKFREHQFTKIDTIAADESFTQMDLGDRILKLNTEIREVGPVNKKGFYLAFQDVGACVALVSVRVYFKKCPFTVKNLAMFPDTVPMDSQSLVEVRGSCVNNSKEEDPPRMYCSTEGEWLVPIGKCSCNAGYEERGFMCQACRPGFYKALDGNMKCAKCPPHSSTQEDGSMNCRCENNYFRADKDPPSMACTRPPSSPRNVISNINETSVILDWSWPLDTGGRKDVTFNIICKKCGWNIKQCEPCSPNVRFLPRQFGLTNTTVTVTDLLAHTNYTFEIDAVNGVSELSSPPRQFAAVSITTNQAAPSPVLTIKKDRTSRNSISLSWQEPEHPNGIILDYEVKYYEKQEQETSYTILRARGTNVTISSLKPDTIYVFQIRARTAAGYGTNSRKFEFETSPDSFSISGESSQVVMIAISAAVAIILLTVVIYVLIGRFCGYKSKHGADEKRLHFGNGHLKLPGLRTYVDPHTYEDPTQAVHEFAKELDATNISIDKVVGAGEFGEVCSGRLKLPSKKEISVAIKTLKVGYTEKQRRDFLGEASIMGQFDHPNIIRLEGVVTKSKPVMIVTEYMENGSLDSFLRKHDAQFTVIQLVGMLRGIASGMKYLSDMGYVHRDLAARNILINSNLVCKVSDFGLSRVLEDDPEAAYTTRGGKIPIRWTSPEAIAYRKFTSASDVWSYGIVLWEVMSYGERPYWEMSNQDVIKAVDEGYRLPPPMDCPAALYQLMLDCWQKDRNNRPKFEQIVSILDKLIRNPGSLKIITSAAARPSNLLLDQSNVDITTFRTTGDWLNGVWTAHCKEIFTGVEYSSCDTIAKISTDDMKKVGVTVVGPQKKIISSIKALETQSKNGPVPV
The following applies: at 0.1 µM.

For assay [7], the target named is T1, Ephrin type-A receptor 3 (Homo sapiens). The note with it: at 1 µM.
Assay [8] has as its target Ephrin type-A receptor 4 (Homo sapiens) (UniProt P54764). The following applies: at 0.1 µM.
The target is the same in assay [9]. The following applies: at 1 µM.
The target in assay [10] is T2, Ephrin type-B receptor 2 (Homo sapiens) (UniProt P29323).
T2 sequence (whole entry): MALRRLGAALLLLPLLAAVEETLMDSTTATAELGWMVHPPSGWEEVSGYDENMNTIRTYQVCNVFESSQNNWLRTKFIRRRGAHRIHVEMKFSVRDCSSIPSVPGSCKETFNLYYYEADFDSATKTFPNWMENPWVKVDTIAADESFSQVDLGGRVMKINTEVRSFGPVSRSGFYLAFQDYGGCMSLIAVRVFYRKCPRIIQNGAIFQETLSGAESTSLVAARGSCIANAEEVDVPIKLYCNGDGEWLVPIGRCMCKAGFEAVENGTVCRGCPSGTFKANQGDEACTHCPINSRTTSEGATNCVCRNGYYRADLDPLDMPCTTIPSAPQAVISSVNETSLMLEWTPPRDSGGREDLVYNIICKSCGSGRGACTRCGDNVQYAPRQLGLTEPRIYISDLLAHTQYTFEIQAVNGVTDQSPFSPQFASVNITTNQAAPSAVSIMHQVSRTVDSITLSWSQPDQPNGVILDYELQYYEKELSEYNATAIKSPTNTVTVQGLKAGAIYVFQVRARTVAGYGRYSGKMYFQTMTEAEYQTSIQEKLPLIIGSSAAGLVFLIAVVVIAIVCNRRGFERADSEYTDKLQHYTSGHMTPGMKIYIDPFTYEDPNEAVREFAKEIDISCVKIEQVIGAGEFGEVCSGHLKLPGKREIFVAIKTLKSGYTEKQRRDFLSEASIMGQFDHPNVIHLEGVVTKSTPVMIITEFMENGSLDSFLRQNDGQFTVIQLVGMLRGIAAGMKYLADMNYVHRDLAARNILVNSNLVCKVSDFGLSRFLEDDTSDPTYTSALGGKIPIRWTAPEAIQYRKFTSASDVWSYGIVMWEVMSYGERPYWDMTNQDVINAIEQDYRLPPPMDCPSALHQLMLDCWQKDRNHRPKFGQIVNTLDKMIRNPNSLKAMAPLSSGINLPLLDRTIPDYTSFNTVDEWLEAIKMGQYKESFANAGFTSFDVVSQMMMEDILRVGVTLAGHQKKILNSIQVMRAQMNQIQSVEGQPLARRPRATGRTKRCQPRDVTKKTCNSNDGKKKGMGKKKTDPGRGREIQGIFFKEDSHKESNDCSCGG
The following applies: at 0.1 µM.

In assay [11] the target is T2, Ephrin type-B receptor 2 (Homo sapiens). The note with it: at 1 µM.
In assay [12] the target is T3, Ephrin type-B receptor 3 (Homo sapiens) (UniProt P54753).
T3 sequence (whole entry): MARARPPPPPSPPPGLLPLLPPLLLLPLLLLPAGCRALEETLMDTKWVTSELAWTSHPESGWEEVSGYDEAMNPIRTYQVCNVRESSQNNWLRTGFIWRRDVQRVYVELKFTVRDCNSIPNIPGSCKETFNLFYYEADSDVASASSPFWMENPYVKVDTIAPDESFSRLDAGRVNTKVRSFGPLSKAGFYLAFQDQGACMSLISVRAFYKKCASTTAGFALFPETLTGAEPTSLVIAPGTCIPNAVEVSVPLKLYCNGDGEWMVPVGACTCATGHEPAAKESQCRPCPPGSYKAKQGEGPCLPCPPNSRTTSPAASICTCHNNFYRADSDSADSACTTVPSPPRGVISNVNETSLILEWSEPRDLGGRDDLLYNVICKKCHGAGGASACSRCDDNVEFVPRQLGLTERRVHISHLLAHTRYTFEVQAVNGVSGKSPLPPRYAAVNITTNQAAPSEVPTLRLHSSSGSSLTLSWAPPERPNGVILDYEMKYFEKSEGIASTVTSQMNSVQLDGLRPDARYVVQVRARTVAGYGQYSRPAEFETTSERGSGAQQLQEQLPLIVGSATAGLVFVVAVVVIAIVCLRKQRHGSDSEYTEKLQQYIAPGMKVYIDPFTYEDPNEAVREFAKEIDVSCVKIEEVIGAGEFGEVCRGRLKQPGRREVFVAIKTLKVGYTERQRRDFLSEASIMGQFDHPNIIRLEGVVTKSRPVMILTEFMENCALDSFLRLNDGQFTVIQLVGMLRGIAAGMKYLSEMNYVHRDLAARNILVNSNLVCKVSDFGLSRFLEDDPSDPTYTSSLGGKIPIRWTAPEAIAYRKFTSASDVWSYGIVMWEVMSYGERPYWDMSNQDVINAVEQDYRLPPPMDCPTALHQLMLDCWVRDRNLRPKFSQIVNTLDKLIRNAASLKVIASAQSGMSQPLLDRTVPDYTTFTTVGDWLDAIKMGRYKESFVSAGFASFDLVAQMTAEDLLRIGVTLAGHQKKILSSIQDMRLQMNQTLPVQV
The following applies: at 0.1 µM.

For assay [13], the target named is T3, Ephrin type-B receptor 3 (Homo sapiens). The note with it: at 1 µM.
The target in assay [14] is T4, Ephrin type-B receptor 4 (Homo sapiens) (UniProt P54760).
T4 sequence (whole entry): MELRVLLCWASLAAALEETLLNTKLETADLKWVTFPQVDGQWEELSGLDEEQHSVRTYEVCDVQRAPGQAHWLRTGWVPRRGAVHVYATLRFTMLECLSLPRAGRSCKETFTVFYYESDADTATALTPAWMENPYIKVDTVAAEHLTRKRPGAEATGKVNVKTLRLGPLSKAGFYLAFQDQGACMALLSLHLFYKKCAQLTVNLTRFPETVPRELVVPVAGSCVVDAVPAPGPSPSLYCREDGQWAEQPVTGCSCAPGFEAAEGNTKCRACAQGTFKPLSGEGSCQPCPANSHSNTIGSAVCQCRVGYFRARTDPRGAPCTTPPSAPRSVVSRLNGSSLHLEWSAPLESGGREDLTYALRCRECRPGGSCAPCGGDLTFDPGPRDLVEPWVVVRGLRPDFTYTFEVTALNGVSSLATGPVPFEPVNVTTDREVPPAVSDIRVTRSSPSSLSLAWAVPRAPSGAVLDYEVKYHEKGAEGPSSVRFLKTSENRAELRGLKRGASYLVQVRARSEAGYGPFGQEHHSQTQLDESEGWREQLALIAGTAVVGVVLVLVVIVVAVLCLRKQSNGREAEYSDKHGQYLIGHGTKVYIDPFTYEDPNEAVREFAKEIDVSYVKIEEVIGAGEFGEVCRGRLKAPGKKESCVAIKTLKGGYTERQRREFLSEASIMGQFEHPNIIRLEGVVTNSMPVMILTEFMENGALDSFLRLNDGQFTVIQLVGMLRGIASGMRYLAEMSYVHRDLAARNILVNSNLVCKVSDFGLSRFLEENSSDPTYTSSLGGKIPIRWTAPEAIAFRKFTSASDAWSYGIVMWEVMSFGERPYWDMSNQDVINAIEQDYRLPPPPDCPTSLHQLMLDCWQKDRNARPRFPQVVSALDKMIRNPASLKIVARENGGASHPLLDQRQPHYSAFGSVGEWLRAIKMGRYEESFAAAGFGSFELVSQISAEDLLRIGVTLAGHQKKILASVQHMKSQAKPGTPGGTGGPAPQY
The note with it: at 0.1 µM.

Assay [15] deals with T4, Ephrin type-B receptor 4 (Homo sapiens). The following applies: at 1 µM.
Assay [16] addresses Receptor tyrosine-protein kinase erbB-2 (Homo sapiens) (UniProt P04626). The following applies: at 0.1 µM.
Assay [17] shares this target. The note with it: at 1 µM.
Assay [18] deals with Receptor tyrosine-protein kinase erbB-4 (Homo sapiens) (UniProt Q15303). The following applies: at 0.1 µM.
Assay [19] shares this target. The following applies: at 1 µM.
Assay [20] deals with Tyrosine-protein kinase Fer (Homo sapiens) (UniProt P16591). The following applies: at 0.1 µM.

Chain of Receptor tyrosine-protein kinase erbB-2 (Homo sapiens) (P04626 whole entry): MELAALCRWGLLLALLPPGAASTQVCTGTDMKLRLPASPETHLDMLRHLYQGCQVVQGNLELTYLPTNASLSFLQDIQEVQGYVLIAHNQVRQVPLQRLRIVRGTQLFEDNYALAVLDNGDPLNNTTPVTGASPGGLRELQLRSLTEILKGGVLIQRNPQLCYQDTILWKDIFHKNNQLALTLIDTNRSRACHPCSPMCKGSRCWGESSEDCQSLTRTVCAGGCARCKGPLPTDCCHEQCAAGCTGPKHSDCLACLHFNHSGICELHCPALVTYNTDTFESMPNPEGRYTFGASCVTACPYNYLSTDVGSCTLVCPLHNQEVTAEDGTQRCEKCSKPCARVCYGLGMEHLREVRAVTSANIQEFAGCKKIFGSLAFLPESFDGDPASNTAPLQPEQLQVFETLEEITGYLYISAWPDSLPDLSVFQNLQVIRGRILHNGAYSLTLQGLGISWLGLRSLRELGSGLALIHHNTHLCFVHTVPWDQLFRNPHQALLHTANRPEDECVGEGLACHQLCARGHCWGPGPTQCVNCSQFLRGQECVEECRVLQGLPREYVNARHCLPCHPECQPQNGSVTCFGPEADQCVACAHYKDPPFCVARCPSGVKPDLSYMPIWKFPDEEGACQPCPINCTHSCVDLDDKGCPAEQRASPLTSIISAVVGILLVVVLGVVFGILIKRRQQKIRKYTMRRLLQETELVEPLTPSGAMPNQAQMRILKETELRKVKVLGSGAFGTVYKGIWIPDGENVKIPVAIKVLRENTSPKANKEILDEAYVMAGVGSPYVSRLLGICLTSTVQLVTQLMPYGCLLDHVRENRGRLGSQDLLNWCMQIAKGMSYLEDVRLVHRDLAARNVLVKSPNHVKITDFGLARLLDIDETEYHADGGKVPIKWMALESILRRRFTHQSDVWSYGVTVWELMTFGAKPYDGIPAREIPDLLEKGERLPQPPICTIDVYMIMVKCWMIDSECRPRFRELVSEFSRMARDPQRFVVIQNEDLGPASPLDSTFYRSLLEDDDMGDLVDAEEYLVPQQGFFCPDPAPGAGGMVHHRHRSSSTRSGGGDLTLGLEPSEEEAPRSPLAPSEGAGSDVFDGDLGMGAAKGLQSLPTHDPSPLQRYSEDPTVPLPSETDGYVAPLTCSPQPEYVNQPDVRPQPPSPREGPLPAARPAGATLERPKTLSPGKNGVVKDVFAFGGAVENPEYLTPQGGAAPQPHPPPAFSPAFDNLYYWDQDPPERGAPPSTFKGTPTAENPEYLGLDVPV
Chain of Epidermal growth factor receptor (Homo sapiens), P00533 [T790M] (P00533 whole entry T790M): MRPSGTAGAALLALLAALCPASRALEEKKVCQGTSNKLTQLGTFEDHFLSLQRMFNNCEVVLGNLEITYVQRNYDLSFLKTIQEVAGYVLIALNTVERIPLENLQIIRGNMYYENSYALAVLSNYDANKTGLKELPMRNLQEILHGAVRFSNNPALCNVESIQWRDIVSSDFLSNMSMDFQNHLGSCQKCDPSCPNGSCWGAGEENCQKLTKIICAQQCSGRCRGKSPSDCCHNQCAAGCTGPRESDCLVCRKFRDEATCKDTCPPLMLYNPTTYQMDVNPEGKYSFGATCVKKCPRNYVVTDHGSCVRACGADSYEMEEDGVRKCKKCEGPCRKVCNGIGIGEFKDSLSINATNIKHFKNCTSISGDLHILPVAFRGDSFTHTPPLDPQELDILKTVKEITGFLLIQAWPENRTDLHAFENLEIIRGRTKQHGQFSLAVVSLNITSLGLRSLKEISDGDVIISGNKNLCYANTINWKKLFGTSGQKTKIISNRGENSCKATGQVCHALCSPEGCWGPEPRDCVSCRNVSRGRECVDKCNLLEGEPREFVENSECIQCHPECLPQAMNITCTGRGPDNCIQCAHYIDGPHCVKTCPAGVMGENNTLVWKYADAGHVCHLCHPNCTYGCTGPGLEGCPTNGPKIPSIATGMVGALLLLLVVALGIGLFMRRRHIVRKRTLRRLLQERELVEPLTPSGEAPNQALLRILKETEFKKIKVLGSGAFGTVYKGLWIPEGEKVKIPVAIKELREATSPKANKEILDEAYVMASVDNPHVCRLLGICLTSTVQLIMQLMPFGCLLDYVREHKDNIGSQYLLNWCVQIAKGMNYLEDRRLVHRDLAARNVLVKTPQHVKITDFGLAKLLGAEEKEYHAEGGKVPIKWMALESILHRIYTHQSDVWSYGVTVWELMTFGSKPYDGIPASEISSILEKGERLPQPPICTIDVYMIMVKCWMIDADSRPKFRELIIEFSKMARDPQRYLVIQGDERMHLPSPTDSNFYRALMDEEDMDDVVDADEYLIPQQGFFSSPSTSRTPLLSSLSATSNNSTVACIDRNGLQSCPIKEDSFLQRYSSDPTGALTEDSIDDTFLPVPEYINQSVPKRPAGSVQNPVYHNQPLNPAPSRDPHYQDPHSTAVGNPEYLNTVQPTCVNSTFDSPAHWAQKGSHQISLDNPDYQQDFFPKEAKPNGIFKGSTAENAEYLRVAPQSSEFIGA
Chain of Ephrin type-A receptor 4 (Homo sapiens) (P54764 whole entry): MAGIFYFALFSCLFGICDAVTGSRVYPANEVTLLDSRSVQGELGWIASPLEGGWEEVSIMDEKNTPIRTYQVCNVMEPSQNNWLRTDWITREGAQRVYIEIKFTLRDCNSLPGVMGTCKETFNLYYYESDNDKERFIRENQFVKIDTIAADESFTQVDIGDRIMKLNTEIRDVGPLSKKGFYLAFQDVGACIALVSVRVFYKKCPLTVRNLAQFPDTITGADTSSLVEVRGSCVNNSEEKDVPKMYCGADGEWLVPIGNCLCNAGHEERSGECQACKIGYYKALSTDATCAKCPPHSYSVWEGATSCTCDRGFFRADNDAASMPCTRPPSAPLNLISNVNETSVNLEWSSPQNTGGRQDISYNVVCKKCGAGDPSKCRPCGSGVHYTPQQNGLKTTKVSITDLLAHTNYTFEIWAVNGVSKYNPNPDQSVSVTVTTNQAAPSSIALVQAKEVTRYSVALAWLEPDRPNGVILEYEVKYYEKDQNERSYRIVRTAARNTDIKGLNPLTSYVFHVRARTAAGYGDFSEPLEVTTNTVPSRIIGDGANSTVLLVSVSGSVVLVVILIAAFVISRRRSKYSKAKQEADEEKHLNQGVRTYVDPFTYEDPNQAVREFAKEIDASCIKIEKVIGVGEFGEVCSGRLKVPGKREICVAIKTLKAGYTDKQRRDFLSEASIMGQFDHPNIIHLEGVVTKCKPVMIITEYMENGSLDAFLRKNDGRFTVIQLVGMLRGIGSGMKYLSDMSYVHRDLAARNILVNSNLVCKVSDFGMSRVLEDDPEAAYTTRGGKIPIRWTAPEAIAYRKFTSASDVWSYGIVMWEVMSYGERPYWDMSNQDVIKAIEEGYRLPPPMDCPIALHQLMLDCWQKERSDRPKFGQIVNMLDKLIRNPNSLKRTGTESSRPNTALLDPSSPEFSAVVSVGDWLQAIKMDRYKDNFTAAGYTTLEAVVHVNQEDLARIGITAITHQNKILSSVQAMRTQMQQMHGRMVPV
Chain of Epidermal growth factor receptor (Homo sapiens), P00533 [L858R,T790M] (P00533 whole entry T790M/L858R, looked up): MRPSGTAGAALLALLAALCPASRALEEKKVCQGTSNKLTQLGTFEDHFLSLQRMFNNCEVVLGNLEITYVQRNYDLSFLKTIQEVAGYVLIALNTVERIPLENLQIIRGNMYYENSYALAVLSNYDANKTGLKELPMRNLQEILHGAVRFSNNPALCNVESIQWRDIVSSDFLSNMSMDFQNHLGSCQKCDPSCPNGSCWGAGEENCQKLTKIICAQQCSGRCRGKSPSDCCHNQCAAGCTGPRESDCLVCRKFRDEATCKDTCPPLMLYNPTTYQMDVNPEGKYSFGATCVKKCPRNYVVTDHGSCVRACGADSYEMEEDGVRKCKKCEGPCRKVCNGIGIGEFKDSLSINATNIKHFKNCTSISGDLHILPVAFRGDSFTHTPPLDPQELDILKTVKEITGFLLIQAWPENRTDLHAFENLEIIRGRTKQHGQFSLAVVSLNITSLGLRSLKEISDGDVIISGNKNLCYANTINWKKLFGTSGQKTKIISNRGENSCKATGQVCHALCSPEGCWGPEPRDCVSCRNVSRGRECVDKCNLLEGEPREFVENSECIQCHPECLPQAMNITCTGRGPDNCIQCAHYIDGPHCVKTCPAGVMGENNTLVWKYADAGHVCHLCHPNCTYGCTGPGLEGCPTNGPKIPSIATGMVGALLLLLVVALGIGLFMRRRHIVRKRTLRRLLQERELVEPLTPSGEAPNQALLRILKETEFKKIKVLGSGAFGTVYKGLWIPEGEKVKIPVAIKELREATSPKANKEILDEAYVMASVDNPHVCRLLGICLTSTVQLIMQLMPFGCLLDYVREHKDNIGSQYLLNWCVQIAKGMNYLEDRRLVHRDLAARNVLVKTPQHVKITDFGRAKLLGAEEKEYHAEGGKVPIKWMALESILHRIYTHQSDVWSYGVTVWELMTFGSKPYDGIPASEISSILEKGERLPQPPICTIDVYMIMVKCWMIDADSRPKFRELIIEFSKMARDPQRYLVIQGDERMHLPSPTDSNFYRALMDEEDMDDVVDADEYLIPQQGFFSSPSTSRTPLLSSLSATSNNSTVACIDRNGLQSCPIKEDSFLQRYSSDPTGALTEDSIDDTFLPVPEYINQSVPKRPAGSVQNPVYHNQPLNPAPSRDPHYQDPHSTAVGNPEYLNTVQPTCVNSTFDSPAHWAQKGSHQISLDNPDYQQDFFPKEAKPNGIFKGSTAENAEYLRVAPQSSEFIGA

For the molecule `CN(C)CCOc1ccc(-c2cc(-c3ccc4c(c3)CCC4=NO)c(-c3ccncc3)o2)cc1`, the inhibition in [1] was 0.59%; in [2], -2.24%; in [3], -0.02%; in assay [4] it was -1.99%; in assay [5], -3.05%; in [6], 0.49%. The inhibition in assay [7] is -1.83%; in [8], -1.28%; in assay [9], 0.81%; in assay [10], -5.39%; in assay [11], 6.81%; in assay [12], -0.49%. Moreover, the inhibition in assay [13] is 5.63%; in assay [14], 0.06%; in [15] it was 1.37%; in assay [16], 3.66%; in [17] it was 5.12%; in [18] it was 1.69%. Moreover, the inhibition in assay [19] is 13%; in assay [20], -1.17%.
With `Cc1ccc(C(=O)NC2CCC2)cc1-c1ccc(C(=O)NCC2CC2)cc1`, the inhibition was -0.05% in [1]; 0.49% in assay [2]; 1.53% in assay [3]; 0.5% in assay [4]; 0.07% in [5]; 2.96% in assay [6]. In addition, the inhibition in assay [7] is 4.24%; in assay [8], 4.02%; in assay [9], 0.68%; in assay [10] it was 6.98%; in assay [11], 2.05%; in assay [12], 3.94%. In addition, the inhibition turned out to be 1.11% in assay [13]; 1.02% in assay [14]; 3.17% in assay [15]; 3.5% in assay [16]; 8.52% in [17]; 16.7% in [18]. In addition, the inhibition is 17.7% in [19] and 4.2% in assay [20].
In the case of `O=C1Nc2ccccc2/C1=C/Nc1ccc(-n2cncn2)cc1`, the inhibition in assay [1] was found to be 4.3%; in assay [2], 2.89%; in assay [3], 1.3%; in assay [4] it was 1.55%; in assay [5], 1.91%; in assay [6], 2.74%. Further, the inhibition in [7] came out at 4.04%; in assay [8], 4.98%; in [9], 12.3%; in [10], 3.5%; in assay [11] it was 8.52%; in assay [12], 4.57%. Further, the inhibition in assay [13] is 2.77%; in assay [14], 2.19%; in assay [15] it was 2.59%; in [16], 3.17%; in assay [17], 9.83%; in assay [18], 9.69%. Besides, the inhibition was 12.5% in assay [19] and 3.94% in assay [20].
